This excerpt belongs to a sample that is enriched for hits.
KDM5B inhibitor: blocks human KDM5B histone demethylase activity | Q9UGL1 | KDM5B demethylase, FDH-coupled NADH fluorescence (FDH is formaldehyde dehydrogenase) | Potency, µM (highest dose often 57.7 µM), most hits filed as inhibitors | 220,000 compounds, 2.6% hits; active means well fitted inhibition curve with a large enough effect; further: 0% is about no effect; nearly all actives have a fitted effect of over 70% in size
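Inhibition is measured as reduced NADH fluorescence generation from FDH coupling to formaldehyde release. Truncated KDM5BΔAP at 200 nM final acts on H3K4me3 peptide (12.5 µM in substrate mix) in pH 7.5 HEPES buffer with Tween-20, 30 min, room temperature.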
* = called active by the depositor; i = inactive. Potency means the concentration at half of the fitted maximal effect.

SMILES	KDM5B inhibitor
Cc1ccc(CN2CCC3(CC2)CN(c2ncccn2)CC3CO)cc1C (stereo not given)	25µM*
CC1CC(C)(C)C(CNC(=O)CCl)C1NC(=O)CCl (stereo not given)	i
COc1ccc(CN2CCN(Cc3ccc(OCc4ccncc4)cc3)CC2)cc1	i
CN1C[C@@H](NC(=O)CC(C)(C)CC(=O)O)C[C@H]1c1nc(-c2ccc3c(c2)OCO3)no1	i
O=C(NCCc1ccccn1)c1cc(-c2ccccc2)nc2ccccc12	i
Cc1cn(CCC(=O)Nc2ccccc2N2CCOCC2)c2ccccc12	i
COc1ccc(C(=O)NC2CCN(c3cnn(C)c(=O)c3)CC2)cc1	i
CC1CCCCN1C(=O)c1ccc(CN2C(=O)NC3(CCS(=O)(=O)CC3)C2=O)cc1 (stereo not given)	i
O=C(NCc1cccc(F)c1)c1cnc2c(c1)N(Cc1ccccc1)CCC2	5.6µM*
COc1ccccc1NC(=O)CC1C(=O)Nc2ccccc2N1C(=O)c1ccc(C)cc1 (stereo not given)	i
Cc1cc(Cl)ccc1OCC(=O)Nc1ccc(N2CCN(C(=O)c3cccs3)CC2)cc1	i
CCOCCNC(=O)c1c(C)noc1-c1ccc(OC)cc1	i
O=C1CC(C(=O)Nc2ccc(F)cc2)n2nc(-c3ccc(Cl)cc3)cc2N1 (stereo not given)	i
Cc1ccnc(NC(=O)CCC(=O)N(CC(=O)NCc2ccccc2)Cc2ccc(F)cc2)c1	i
CN(C(=O)CSc1nnc(-c2cccs2)n1N)C1CCCCC1	i
CCC1=C(C(=O)OC)C(c2ccccc2Cl)N2C(CC(=O)NCC3CCCO3)=CSC2=N1 (stereo not given)	i
Cc1ccc(CN2CC(C(=O)Nc3ccc(C)cn3)CC2=O)cc1 (stereo not given)	i
CNc1ccc(-c2noc([C@@H]3CCCN3Cc3cccnc3)n2)cn1	i
Cc1ccc(-c2nnc(CN3CCC(c4ccn[nH]4)CC3)o2)cc1	i
NC(=O)c1cccc(CN2CCC3(Cc4ccccc4N(C(=O)c4ccc(Cl)cc4)C3)C2)c1 (stereo not given)	i
O=C(Nc1nn(-c2cccc(F)c2)c2cccc(N3CCOCC3)c12)C1CCC1	32µM*
Cc1ccccc1-c1nnc(SCc2coc(-c3cccs3)n2)n1C	i
CSc1cccc(NC(=O)Cn2c(-c3ccc(F)cc3)nc(C)c(CCO)c2=O)c1	i
COc1ccc(C(C(=O)O)N2CCC(C(=O)N3CCCC3)CC2)c(OC)c1 (stereo not given)	i
OCCNc1ncnc2c1cnn2-c1ccccc1Cl	i
SMILES	KDM5B inhibitor
COc1ccc(C(C)=O)cc1CC(=O)OCc1ccc(C#N)cc1	i
Cc1cnc(C(=O)Oc2cccc(Cl)c2)cn1	i
CCc1nn2c(=O)cc(CN(CC)CC)nc2s1	i
CCOC(=O)C1CCCN(C(=O)Cn2cccc2-c2nc(-c3ccc(C)cc3)no2)C1 (stereo not given)	i
CCOC(=O)C1CCCN(c2ccc(C#N)cn2)C1 (stereo not given)	i
COc1ccc(C2c3c(-c4c(C)cc(C)cc4O)n[nH]c3C(=O)N2CCO)cc1OC (stereo not given)	i
O=C(Nc1cc(-c2ccc(Br)cc2)no1)c1ccco1	i
CC(=O)N1C[C@@H]2CCCN3CCC[C@@H]([C@H]23)[C@H]1CCCC(=O)N1CCN(c2ccc(F)cc2)CC1	i
Cc1ncc(CO)c(CN2CCC3(Cc4ccccc4CNC3=O)C2)c1O (stereo not given)	79µM*
Cc1cccc(/C=N/NC(=O)c2cccs2)c1	i
N#Cc1ccc(CN2CCCCCCNC(=O)[C@@H]3C[C@@H](C(=O)NCCc4cnc[nH]4)C[C@@H]32)cc1	20µM*
COC[C@@H]1CN(c2cnccn2)C[C@H]1C(=O)NCc1ccc(C)c(C)c1	18µM*
Cc1cccc(C(=O)N(C2CCCCC2)C2CCCCC2)c1	i
COc1ccc(C2NC(=S)NC(C)=C2C(C)=O)c(OC)c1 (stereo not given)	i
Cc1noc(-c2cccc(OC3CN(C(=O)c4cnn(C)c4)C3)c2)n1	i
O=C(NCc1ccco1)N1CCc2c(nc(-c3ccc(F)cc3)[nH]c2=O)C1	i
CCOc1ccc(S(=O)(=O)Nc2ccc(C)cc2)cc1-c1nc2c(C(C)(C)C)nn(C)c2c(=O)[nH]1	i
Cc1cc(C)c2oc(C(=O)Nc3nnc(C)s3)cc(=O)c2c1	i
CC(C)(C)NC(=O)/C(=C/c1ccc(-c2ccc(Cl)cc2)o1)NC(=O)c1ccc(Cl)cc1	i
Cc1nc2ccccc2nc1SC(C)C(=O)NCC(C)C (stereo not given)	i
O=C(COc1coc(CN2CCCCC2)cc1=O)NCc1ccccc1	i
Cc1ccc(NS(=O)(=O)c2cc(-c3ccc4nnc(C)n4n3)ccc2C)cc1	i
O=C1NCCCCCCN(C(=O)c2cc3ccccc3[nH]2)[C@H]2CCC[C@@H]12	i
CCOc1ccc(-c2cc3c(=O)n(CCNC(=O)c4ccoc4)ccn3n2)cc1	22µM*
Cc1ccc(C)c([S+](=O)([O-])c2nnn3c2nc(N2CCC(F)CC2)c2ccccc23)c1	79µM*
SMILES	KDM5B inhibitor
CCOC(=O)Nc1ccc(S(=O)(=O)Nc2cccc(F)c2)cc1	i
CCCCCn1nc(C(=O)Nc2cccc(C#N)c2)c2ccccc2c1=O	i
CCc1c(C(=O)N2CCCN(C)C3(CCN(C)CC3)C2)csc1C	i
Cc1oc(-c2ccccc2)nc1C(=O)OCC(=O)N1CCC(C)CC1	i
CCOc1cc(CN2CCCCCC2c2cccc(F)c2)ccc1OCC(N)=O (stereo not given)	i
O=C(Cc1ccccc1)N1CCCC2(C1)Nc1cccnc1NC2=NC1CCCC1 (stereo not given)	28µM*
Cc1ccc(NC(=O)c2n[nH]c(=O)c3ccccc23)cc1S(=O)(=O)N1CCCCC1	i
O=C1C(c2ccccc2)=S=C2c3ccccc3-c3ccccc3N12	i
CC(OC(=O)c1ccc2c(c1)NC(=O)CS2)C(=O)Nc1cccc(C(F)(F)F)c1 (stereo not given)	i
N#Cc1cccc(C(=O)NCCCN2CCCC2)c1	i
Cc1ccnn1CC(=O)N(Cc1ccncc1)Cc1cccc(OCCc2ccc(F)cc2)c1	i
COc1cc(C(=O)NCc2c[nH]c3ncccc23)nc2ccccc12	i
O=C1NC2(CCN([S+](=O)([O-])c3cccc(C(F)(F)F)c3)C2)Oc2ccccc21 (stereo not given)	i
CCCCOCCCNC(=O)Cn1nc(C)c2ccccc2c1=O	i
COc1ccc(CCNC(=S)Nc2cccc(F)c2)cc1	i
Cc1ccc(-c2ccc(CCC(=O)N[C@@H]3CCOC[C@H]3OCC(=O)O)o2)cc1	28µM*
CCn1cc(S(=O)(=O)Nc2cc(F)ccc2F)cn1	i
O=C(c1cccc2[nH]ccc12)N1CCC(n2cc(-c3nc(-c4ccccc4)no3)nn2)CC1	28µM*
CC(C)(Oc1nn(CC2CC2)c2ccc(CN3CCCC3)cc12)C(=O)NCC(F)(F)F	35µM*
CCc1sc(C(=O)NCc2cccnc2)cc1C	i
Cc1cccc(-c2ccccc2C=O)c1	i
Cc1cccc(NC(=O)NCC2CCN(CCc3ccc(F)cc3)CC2)c1C	i
C[S+](=O)([O-])c1cccc(CN2CC(COc3ccccc3)C3(C2)CN(c2ccccc2)C3)c1 (stereo not given)	35µM*
CC(C)C(=O)N1Cc2ccccc2CC2(CCCCN2Cc2ccncc2)C1 (stereo not given)	i
O=C1/C(=C\c2cccs2)Sc2ccccc21	i
SMILES	KDM5B inhibitor
N#Cc1cccc(C(=O)Nc2ccc(Cl)cc2C(F)(F)F)c1	i
CC(C)NC(=O)N[C@H]1CCN2C(=O)c3cc(-c4ccccc4F)ccc3NC(=O)[C@H]12	i
Cc1cc(NC(=O)C2CCN(c3cc(C(F)(F)F)ncn3)CC2)ccc1Br	28µM*
O=C(CN(c1ccccc1F)S(=O)(=O)c1ccccc1)Nc1ccccc1C(=O)O	i
O=C(CCc1ncc(-c2ccccc2F)o1)Nc1ccc(N2CCOCC2)cc1N1CCOCC1	i
CCNC(=S)NNC(=O)c1ccccc1	i
Cc1cc2n(n1)CCCN2C(=O)Nc1ccc(F)c(Cl)c1	i
COc1ccc(CN2CCOc3nc(-c4ccc(O)c(F)c4)ncc3C2=O)cc1	32µM*
O=C(O)c1cccc(OCc2nnnn2-c2ccc(Cl)c(Cl)c2)c1	i
